SW480 rereplic = inducers of DNA re-replication in SW480 colon cancer cells | SW480 DNA re-replication, Hoechst DNA content imaging, 48 h | Potency, µM (doses to about 46.1 µM), hits mostly activators | AID 624297 | 340,000 tested, 1.8% active; note: nearly all actives have a fitted effect of over 55% in size
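Cells (250 per well) received 23 nL compound or DMSO by pin tool and were kept 48 hr at 37 C, 5% CO2. Nuclei were then stained with Hoechst for 40 min and scanned for DNA content.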
PINK1 modulator = changes PINK1 expression; AID 624263; 410,000 tested, 0.2% active; PINK1 immunofluorescence, high-content cytometry, 24 h; Potency, µM (top dose mostly 76.6 µM), usual class: activators; active = well fitted activation curve with a large enough effect; inconclusive = small, poorly fitted or top-dose-only effect; cell line not stated here; note: nearly all actives have a fitted effect of over 65% in size
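Fluorescence from anti-PINK1 antibody, together with nuclear and cell stains, was scanned on a laser-scanning cytometer. Before staining, stable-line cells were incubated 24 hours with compounds at 5 concentrations; primary antibody 12 h at 10 degrees C.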
TSG101-PTAP inh = blocks PTAP/TSG101 interaction to inhibit HIV-1 budding | Potency, µM (highest dose often 115 µM), most hits filed as inhibitors | 340,000 tested, under 10 active | AID 493005 | Q99816 | Fluorescence polarization, FITC-PTAP peptide / Tsg101 binding; active = well fitted inhibition curve with a large enough effect in the main read-out, with a control signal flat, not every such curve was filed as active; inconclusive = small, poorly fitted or top-dose-only effect, or effect the other way, or a change in a side signal; inactive = no such curve, though single readings can be large or run the other way
Target sequence (Q99816 whole entry, looked up): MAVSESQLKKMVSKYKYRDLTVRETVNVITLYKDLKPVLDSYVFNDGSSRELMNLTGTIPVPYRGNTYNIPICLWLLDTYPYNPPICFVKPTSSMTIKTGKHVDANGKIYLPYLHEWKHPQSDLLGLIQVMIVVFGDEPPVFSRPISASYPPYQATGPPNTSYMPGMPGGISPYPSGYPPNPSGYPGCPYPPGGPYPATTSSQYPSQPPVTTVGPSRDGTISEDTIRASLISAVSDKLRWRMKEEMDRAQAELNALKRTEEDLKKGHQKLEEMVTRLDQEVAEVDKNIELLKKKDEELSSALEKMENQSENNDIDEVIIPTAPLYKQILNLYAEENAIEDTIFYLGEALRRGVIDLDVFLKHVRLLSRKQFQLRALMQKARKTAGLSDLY
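Steps: Tsg101 binding domain dispensed (10 uM final), compounds pinned in DMSO, FITC-labeled PTAP-motif peptide added (50 nM final); after 20 min binding at room temperature, polarization measured.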
KB-V1 MDR tox = kills drug-selected multidrug resistant KB-V1 cells; KB-V1 MDR cells viability, CellTiter-Glo, 72 h; Potency, µM (titrated, usually from 46.1 µM), actives largely listed as cytotoxic; 400,000 tested, 3.4% active; AID 1347076; note: nearly all actives have a fitted effect of over 60% in size
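Drug-selected KB-V1 cells, grown in DMEM lacking phenol red with 10% FBS, receive compound titrations; after three days at 37 degrees C, surviving cell ATP is quantified by CellTiter-Glo luminescence and responses normalized and curve-fitted.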
MCF10A rereplic = DNA re-replication induction in MCF 10a cells | MCF 10A DNA re-replication, Hoechst nuclear intensity, 48 h | Potency, µM (series often up to 46.1 µM), actives largely listed as activators | 350,000 tested, 2.9% active; note: nearly all actives have a fitted effect of over 50% in size
KB-3-1 tox = kills parental KB-3-1 adenocarcinoma cells. KB-3-1 viability, CellTiter-Glo ATP luminescence, 72 h. AID 1347075. Potency, µM (top dose mostly 46.1 µM), hits mostly cytotoxic. 400,000 tested, 1.4% active; note: nearly all actives have a fitted effect of over 60% in size
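Multi-concentration cytotoxicity screen in KB-3-1 cells grown in DMEM lacking phenol red with 10% FBS. After 72 h at 37 °C with compound, ATP-dependent luminescence was recorded.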
Numbers stand for hits; 0 = inactive; ? = inconclusive; - = no result shown. Hits are enriched below; roughly 6.8% of the tested compounds scored in any of these assays. Unless noted, calls come from the whole dose curve; as a rule, active = well fitted curve in the direction sought with a large enough effect; inconclusive = small, poorly fitted or top-dose-only effect, or another doubt; inactive = no such curve, though single readings can be large; an effect the other way counts as inactive or inconclusive.

SMILES	SW480 rereplic	PINK1 modulator	TSG101-PTAP inh	KB-V1 MDR tox	MCF10A rereplic	KB-3-1 tox
CN(C(=O)c1ccc2c(c1)N(Cc1ccccc1F)C(=O)c1ccccc1S2(=O)=O)C1CCCCC1	-	0	-	?	-	0
CCCCC(=O)Nc1cccc(NC(=O)CC)c1	0	0	0	0	0	0
COc1ccc(Nc2ncc(C(=O)Nc3cccc(Cl)c3)c3ccccc23)cc1	-	0	-	0	-	0
COCc1cc(C)nc2sc(C(=O)Nc3ccc(OC)cc3)c(N)c12	?	0	0	0	?	0
CCOC(=O)c1c(C)[nH]c(C(=O)OCC(=O)Nc2cc(C)ccc2OC)c1C	0	0	0	?	?	0
Cc1nc2ccccc2c(=O)n1NCc1cc(Br)cs1	?	0	0	0	23.1µM	0
O=C(N/N=C/c1cccs1)c1ccc2ccccc2c1	?	?	0	?	23µM	21µM
C=C(C(=O)O)c1ccc2ccccc2c1	-	0	-	0	-	0
Cc1ccc(N/N=C(/Sc2nnnn2-c2ccccc2)C(=O)c2ccccc2)cc1	0	0	0	21µM	?	0
O=C(N/N=C\c1ccc(Sc2ccccn2)o1)c1cccc(Br)c1	0	0	0	23µM	?	0
Cc1ccc(C)c(NC(=O)N2CCC(CN3CCOCC3)CC2)c1	-	0	-	-	-	-
CC1CCCCN1c1cc(C#N)c(C#N)cc1[N+](=O)[O-] (centres undefined)	0	-	0	0	0	0
O=C(CNCc1ccccc1)Nc1ccc(Oc2ccccc2)cc1	18.4µM	0	0	0	?	5.17µM
Cc1ncnc2nc[nH]c12	-	-	-	10µM	-	3.3µM
Cc1cccc(/C=N/Nc2ccc3ccccc3n2)c1	0	0	0	0	21µM	0
CCc1c(C)c2ccc(O)c(CN3CCN(c4ccccc4)CC3)c2oc1=O	-	0	-	-	-	-
COc1ccccc1C1(O)CCN(C(=O)c2cccs2)CC1	0	0	0	21µM	0	0
OC(CNCCc1ccccc1)COc1ccc(OCC(O)CNCCc2ccccc2)cc1 (centres undefined)	?	0	0	?	?	21µM
COc1ccccc1NC(=O)COc1ccc(/C=N/NC(=O)CSCc2ccc(Cl)cc2)cc1	0	?	0	5.2µM	0	0
O=[N+]([O-])c1ccc(C=Nc2cccc3ccccc23)s1	6.5µM	0	0	?	21µM	?
Cc1ccc(NC2=CC(=O)CC(c3ccco3)C2)c(N)c1 (centres undefined)	0	0	0	0	10µM	0
CCCCCn1c(CN2CCN(c3cccc(Cl)c3)CC2)nc2c1c(=O)[nH]c(=O)n2C	?	0	0	?	0	23.1µM
C=CCn1c(CCn2c3ccccc3c3ccccc32)n[nH]c1=S	0	0	0	?	0	0
COCCCn1c(SCCc2ccccc2)nc2cc(OC)c(OC)cc2c1=N	0	0	0	0	7.3µM	0
CC1CCC(C(=O)c2c(O)c3ccccc3oc2=O)CC1 (centres undefined)	0	0	0	3.66µM	0	?
CCOC(=O)c1c(C)[nH]c(C(=O)OCC(=O)N(C)CC(=O)Nc2ccccc2Cl)c1C	?	0	0	13µM	0	0
COc1ccc(Nc2oc(/C=C/c3cccc(OC)c3)nc2C#N)cc1	-	?	-	0	-	0
Clc1cccc[n+]1CCCCCC[n+]1ccccc1Cl	-	-	-	0	-	0
Cc1ccc(NC(=O)c2sc3nc(C)cc(C)c3c2N)cc1	0	0	0	0	0	0
O=c1c2c3c(sc2n(CCN2CCCCC2)c(=O)n1Cc1ccco1)CCCCC3	?	0	0	?	13µM	0

High-throughput results (PubChem BioAssay)
